About 7,900 targets were measured; listed, in parts, are those with a hit and a random draw of the rest. About 0.6% of all pairs of compound and target were hits.
The targets below were run with CNCc1ccc(-c2[nH]c3cc(F)cc4c3c2CCNC4=O)cc1 [rucaparib] (assay: log2 fold change, soluble protein after heating vs DMSO (PISA); higher = thermal stabilisation; K562 cells, 10 uM, 30 min; active = over 0.2 and 3.5 SD of the protein, either way, in both replicates (recomputed)).
Outline: (§1)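 K562 cells (2×10^6 cells/mL) were treated with 10 μM compound for 30 min, and aliquots were heated for 3 min over 48°C-58°C. Pooled aliquots were extracted in PBS with 0.5% NP-40 at 4°C, and the supernatant after 21,000xg for 90 min was measured by TMTpro 16plex LC-MS/MS with channel sums equalised. Reported thermal stability, relative to control samples and from duplicates, is a log2 fold change.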
UniProt O15460, sequence (O15460 whole entry, looked up): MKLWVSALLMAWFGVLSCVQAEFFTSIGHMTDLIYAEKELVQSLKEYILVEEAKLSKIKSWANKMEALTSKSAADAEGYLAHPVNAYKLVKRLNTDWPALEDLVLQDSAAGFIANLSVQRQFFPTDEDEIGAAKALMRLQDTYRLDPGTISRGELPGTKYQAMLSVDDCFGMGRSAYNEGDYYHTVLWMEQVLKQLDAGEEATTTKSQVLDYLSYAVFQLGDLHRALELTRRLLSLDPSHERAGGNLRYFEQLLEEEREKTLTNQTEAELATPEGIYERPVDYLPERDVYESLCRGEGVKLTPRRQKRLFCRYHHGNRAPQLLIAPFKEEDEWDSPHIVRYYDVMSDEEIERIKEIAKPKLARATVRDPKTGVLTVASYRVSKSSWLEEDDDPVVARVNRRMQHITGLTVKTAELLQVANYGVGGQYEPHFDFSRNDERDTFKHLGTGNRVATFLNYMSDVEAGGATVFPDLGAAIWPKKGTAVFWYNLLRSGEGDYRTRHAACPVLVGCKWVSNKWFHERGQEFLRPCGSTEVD
UniProt O43809, sequence (O43809 whole entry, looked up): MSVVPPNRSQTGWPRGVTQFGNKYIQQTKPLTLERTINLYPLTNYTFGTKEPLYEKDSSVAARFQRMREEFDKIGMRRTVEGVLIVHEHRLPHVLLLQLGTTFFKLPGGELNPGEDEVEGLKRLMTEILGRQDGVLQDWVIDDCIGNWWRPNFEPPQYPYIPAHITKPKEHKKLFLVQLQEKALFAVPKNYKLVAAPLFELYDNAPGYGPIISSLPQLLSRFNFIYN
UniProt O60551, sequence (O60551 whole entry, looked up): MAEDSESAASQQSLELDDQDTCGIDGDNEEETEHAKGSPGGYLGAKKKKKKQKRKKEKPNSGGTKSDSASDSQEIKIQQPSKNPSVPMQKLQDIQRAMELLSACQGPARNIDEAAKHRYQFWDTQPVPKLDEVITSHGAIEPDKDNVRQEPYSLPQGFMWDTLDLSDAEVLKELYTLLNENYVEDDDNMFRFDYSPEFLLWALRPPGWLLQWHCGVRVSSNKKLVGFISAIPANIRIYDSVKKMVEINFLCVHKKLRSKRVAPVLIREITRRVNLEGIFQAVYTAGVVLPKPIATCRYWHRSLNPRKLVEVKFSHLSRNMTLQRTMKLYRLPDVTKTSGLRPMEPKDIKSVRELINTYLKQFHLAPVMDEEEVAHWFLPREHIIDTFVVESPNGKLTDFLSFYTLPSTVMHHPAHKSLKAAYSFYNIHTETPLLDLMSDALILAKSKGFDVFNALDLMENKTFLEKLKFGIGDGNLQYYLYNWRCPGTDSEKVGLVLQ
UniProt Q8N4C8, sequence (Q8N4C8 whole entry, looked up): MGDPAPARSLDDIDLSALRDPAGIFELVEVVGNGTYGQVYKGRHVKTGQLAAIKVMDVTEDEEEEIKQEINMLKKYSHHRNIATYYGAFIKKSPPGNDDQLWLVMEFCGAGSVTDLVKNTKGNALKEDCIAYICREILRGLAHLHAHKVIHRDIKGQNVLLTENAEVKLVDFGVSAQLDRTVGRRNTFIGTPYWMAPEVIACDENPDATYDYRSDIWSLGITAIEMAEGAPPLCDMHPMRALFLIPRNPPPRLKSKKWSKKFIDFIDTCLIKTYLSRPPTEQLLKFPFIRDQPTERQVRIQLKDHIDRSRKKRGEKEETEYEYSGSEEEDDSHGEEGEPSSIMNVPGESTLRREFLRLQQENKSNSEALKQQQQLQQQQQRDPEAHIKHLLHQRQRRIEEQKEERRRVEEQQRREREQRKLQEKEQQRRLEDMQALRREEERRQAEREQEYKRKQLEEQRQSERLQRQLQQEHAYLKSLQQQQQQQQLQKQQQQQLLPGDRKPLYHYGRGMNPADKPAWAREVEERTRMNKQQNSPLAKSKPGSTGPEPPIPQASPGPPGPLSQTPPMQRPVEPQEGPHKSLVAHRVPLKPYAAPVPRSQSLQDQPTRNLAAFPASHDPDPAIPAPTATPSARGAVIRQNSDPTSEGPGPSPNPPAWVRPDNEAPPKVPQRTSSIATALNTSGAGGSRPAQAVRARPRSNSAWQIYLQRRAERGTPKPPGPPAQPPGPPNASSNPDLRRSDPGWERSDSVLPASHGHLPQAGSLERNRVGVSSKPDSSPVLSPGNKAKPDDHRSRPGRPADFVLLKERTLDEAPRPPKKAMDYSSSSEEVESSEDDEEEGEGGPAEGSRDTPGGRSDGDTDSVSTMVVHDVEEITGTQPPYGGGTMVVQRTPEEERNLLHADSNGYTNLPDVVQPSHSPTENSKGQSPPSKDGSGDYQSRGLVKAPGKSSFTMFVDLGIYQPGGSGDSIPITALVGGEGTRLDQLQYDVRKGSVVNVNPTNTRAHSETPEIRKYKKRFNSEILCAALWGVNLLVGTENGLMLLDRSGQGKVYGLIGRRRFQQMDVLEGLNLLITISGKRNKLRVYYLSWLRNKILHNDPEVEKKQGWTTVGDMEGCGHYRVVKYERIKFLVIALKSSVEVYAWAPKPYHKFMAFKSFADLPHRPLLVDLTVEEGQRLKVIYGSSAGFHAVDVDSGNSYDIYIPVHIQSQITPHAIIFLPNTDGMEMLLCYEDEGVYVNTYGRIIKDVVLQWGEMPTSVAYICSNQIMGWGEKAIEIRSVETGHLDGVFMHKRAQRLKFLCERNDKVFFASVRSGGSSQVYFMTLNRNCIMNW
UniProt Q7Z3U7, sequence (Q7Z3U7 whole entry, looked up): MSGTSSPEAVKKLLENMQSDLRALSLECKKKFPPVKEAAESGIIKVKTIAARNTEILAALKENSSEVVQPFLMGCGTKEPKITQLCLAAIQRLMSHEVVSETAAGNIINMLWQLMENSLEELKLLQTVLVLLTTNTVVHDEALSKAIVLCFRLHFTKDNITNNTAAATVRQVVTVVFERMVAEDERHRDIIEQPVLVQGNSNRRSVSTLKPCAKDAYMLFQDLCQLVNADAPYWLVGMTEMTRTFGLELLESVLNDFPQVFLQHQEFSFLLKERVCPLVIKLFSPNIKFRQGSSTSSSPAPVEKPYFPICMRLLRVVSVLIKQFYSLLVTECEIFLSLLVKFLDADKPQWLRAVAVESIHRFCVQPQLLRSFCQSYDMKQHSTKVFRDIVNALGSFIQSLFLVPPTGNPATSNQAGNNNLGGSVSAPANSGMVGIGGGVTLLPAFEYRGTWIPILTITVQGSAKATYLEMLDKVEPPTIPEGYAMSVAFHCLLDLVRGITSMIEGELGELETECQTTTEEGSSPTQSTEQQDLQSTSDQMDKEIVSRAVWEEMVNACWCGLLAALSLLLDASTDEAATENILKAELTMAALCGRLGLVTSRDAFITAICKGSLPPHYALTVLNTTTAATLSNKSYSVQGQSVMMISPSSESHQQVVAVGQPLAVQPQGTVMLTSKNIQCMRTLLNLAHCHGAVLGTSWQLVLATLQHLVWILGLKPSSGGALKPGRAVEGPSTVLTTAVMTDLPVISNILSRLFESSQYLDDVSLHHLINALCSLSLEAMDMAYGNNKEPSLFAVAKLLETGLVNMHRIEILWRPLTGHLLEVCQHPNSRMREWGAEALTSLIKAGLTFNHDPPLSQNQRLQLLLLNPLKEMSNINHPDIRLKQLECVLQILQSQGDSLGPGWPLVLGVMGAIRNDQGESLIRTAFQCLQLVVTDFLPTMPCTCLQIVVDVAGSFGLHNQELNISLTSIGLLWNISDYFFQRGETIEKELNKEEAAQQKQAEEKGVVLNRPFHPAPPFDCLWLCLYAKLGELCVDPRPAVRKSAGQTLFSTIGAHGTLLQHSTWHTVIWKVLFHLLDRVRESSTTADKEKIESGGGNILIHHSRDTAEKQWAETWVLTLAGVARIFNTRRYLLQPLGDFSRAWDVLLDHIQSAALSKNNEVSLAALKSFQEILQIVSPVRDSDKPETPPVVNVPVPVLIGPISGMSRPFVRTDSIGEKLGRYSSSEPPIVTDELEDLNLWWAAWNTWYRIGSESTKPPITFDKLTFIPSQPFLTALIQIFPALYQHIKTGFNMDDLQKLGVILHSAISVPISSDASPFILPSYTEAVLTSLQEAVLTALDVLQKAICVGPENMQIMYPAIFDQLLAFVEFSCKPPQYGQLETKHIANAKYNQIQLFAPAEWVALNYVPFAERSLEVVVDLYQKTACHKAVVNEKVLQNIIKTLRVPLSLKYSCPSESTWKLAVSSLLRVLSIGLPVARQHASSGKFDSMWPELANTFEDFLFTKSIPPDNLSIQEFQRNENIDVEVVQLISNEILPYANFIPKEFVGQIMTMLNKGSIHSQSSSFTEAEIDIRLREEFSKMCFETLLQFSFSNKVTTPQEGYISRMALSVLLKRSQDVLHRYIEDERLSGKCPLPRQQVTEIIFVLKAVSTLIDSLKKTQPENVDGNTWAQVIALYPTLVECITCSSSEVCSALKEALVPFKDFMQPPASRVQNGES
UniProt P00846, sequence (P00846 whole entry, looked up): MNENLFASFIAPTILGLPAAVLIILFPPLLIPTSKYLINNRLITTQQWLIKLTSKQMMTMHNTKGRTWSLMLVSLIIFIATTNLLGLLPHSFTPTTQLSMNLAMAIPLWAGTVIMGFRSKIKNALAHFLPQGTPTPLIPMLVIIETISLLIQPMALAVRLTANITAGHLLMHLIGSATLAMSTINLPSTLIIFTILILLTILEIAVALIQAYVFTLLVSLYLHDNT
UniProt Q96I59, sequence (Q96I59 whole entry, looked up): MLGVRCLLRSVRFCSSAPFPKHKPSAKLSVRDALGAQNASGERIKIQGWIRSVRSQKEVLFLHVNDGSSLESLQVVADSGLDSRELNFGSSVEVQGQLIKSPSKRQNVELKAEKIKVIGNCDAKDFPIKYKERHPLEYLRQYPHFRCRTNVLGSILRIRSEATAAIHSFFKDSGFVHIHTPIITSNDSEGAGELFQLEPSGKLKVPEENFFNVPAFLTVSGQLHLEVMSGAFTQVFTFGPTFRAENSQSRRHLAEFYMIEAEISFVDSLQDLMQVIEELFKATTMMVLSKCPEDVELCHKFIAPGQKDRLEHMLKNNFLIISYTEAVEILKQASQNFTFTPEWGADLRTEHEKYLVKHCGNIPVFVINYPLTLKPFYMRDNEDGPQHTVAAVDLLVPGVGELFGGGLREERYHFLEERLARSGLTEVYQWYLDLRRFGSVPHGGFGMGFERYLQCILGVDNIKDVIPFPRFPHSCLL
For NOB1 (UniProt Q9ULX3), the log2 fold change was 0.141 (inactive).
With MRPS25 (UniProt P82663) the log2 fold change was 0.129 (inactive).
NACC1 (UniProt Q96RE7) was tested, and the log2 fold change was 0.01 (inactive).
With NEMP1 (UniProt O14524) the log2 fold change was 0.026 (inactive).
In the case of MTHFD1 (UniProt P11586), the log2 fold change was -0.032 (inactive).
For OXSM (UniProt Q9NWU1), the log2 fold change was -0.018 (inactive).
For MT-ATP6 (UniProt P00846), the log2 fold change was 0.06 (inactive).
With OTUD4 (UniProt Q01804) the log2 fold change was 0.136 (inactive).
For MRPL50 (UniProt Q8N5N7), the log2 fold change was 0.063 (inactive).
For NFATC2 (UniProt Q13469), the log2 fold change was -0.047 (inactive).
NUP205 (UniProt Q92621) was tested, and the log2 fold change was -0.065 (inactive).
With MRPS24 (UniProt Q96EL2) the log2 fold change was 0.153 (inactive).
In the case of MINK1 (UniProt Q8N4C8), the log2 fold change was -0.033 (inactive).
NUP85 (UniProt Q9BW27) was tested, and the log2 fold change was -0.047 (inactive).
NOP56 (UniProt O00567) was tested, and the log2 fold change was 0.233 (inactive).
For P4HA2 (UniProt O15460), the log2 fold change was 0.145 (inactive).
In the case of NCAPH (UniProt Q15003), the log2 fold change was 0.074 (inactive).
For MRPS15 (UniProt P82914), the log2 fold change was 0.084 (inactive).
For NA, A0A096LPI6, the log2 fold change was 0.007 (inactive).
With NQO1 (UniProt P15559) the log2 fold change was -0.077 (inactive).
NIBAN1 (UniProt Q9BZQ8) was tested, and the log2 fold change was 0.08 (inactive).
With MPHOSPH10 (UniProt O00566) the log2 fold change was 0.229 (inactive).
In the case of NCAPD2 (UniProt Q15021), the log2 fold change was 0.142 (inactive).
NFATC2IP (UniProt Q8NCF5) was tested, and the log2 fold change was 0 (inactive).
In the case of NARS2 (UniProt Q96I59), the log2 fold change was -0.021 (inactive).
With NMT2 (UniProt O60551) the log2 fold change was -0.04 (inactive).
For MTHFS (UniProt P49914), the log2 fold change was 0.013 (inactive).
For NUCKS1 (UniProt Q9H1E3), the log2 fold change was 0.027 (inactive).
In the case of MYH11 isoform 2 (UniProt P35749), the log2 fold change was -0.034 (inactive).
NUP160 (UniProt Q12769) was tested, and the log2 fold change was 0.019 (inactive).
In the case of NDUFA12 (UniProt Q9UI09), the log2 fold change was -0.061 (inactive).
In the case of NUDT21 (UniProt O43809), the log2 fold change was 0.004 (inactive).
With NCOA7 (UniProt Q8NI08) the log2 fold change was -0.029 (inactive).
For MON2 isoform 5 (UniProt Q7Z3U7), the log2 fold change was 0.01 (inactive).
NMRAL1 (UniProt Q9HBL8) was tested, and the log2 fold change was 0.84 (active).
For NMNAT1 (UniProt Q9HAN9), the log2 fold change was 0.354 (inactive).
For MND1 (UniProt Q9BWT6), the log2 fold change was 0.05 (inactive).
For NUDT16 (UniProt Q96DE0), the log2 fold change was 0.009 (inactive).
With NGLY1 (UniProt Q96IV0) the log2 fold change was 0.161 (inactive).

These targets were tested with CNc1nc(-c2ccc3c(N)n[nH]c3c2)cc(N2C[C@@H](C(=O)NC3CCCCC3)CC[C@H]2C)n1 in the same assay as above.
Outline: as §1
With NOB1 (UniProt Q9ULX3) the log2 fold change was 0.103 (inactive).
With MRPS25 (UniProt P82663) the log2 fold change was 0.233 (inactive).
With NACC1 (UniProt Q96RE7) the log2 fold change was -0.006 (inactive).
NEMP1 (UniProt O14524) was tested, and the log2 fold change was -0.045 (inactive).
MTHFD1 (UniProt P11586) was tested, and the log2 fold change was 0.058 (inactive).
For OXSM (UniProt Q9NWU1), the log2 fold change was -0.033 (inactive).
For MT-ATP6 (UniProt P00846), the log2 fold change was -0.176 (inactive).
For OTUD4 (UniProt Q01804), the log2 fold change was 0.019 (inactive).
With MRPL50 (UniProt Q8N5N7) the log2 fold change was -0.065 (inactive).
In the case of NFATC2 (UniProt Q13469), the log2 fold change was -0.382 (active).
With NUP205 (UniProt Q92621) the log2 fold change was -0.012 (inactive).
MRPS24 (UniProt Q96EL2) was tested, and the log2 fold change was 0.137 (inactive).
MINK1 (UniProt Q8N4C8) was tested, and the log2 fold change was -0.029 (inactive).
With NUP85 (UniProt Q9BW27) the log2 fold change was -0.034 (inactive).
With NOP56 (UniProt O00567) the log2 fold change was -0.028 (inactive).
In the case of P4HA2 (UniProt O15460), the log2 fold change was 0.016 (inactive).
NCAPH (UniProt Q15003) was tested, and the log2 fold change was 0.009 (inactive).
For MRPS15 (UniProt P82914), the log2 fold change was 0.115 (inactive).
In the case of NA, A0A096LPI6, the log2 fold change was -0.055 (inactive).
NQO1 (UniProt P15559) was tested, and the log2 fold change was -0.008 (inactive).
For NIBAN1 (UniProt Q9BZQ8), the log2 fold change was 0.013 (inactive).
With MPHOSPH10 (UniProt O00566) the log2 fold change was -0.081 (inactive).
NCAPD2 (UniProt Q15021) was tested, and the log2 fold change was 0.008 (inactive).
NFATC2IP (UniProt Q8NCF5) was tested, and the log2 fold change was 0.005 (inactive).
With NARS2 (UniProt Q96I59) the log2 fold change was -0.006 (inactive).
NMT2 (UniProt O60551) was tested, and the log2 fold change was -0.027 (inactive).
For MTHFS (UniProt P49914), the log2 fold change was -0.004 (inactive).
NUCKS1 (UniProt Q9H1E3) was tested, and the log2 fold change was -0.071 (inactive).
MYH11 isoform 2 (UniProt P35749) was tested, and the log2 fold change was 0.009 (inactive).
For NUP160 (UniProt Q12769), the log2 fold change was -0.018 (inactive).
With NDUFA12 (UniProt Q9UI09) the log2 fold change was 0.031 (inactive).
In the case of NUDT21 (UniProt O43809), the log2 fold change was -0.025 (inactive).
With NCOA7 (UniProt Q8NI08) the log2 fold change was -0.064 (inactive).
In the case of MON2 isoform 5 (UniProt Q7Z3U7), the log2 fold change was 0.044 (inactive).
For NMRAL1 (UniProt Q9HBL8), the log2 fold change was 0.018 (inactive).
For NMNAT1 (UniProt Q9HAN9), the log2 fold change was 0.02 (inactive).
With MND1 (UniProt Q9BWT6) the log2 fold change was -0.059 (inactive).
For NUDT16 (UniProt Q96DE0), the log2 fold change was -0.004 (inactive).
In the case of NGLY1 (UniProt Q96IV0), the log2 fold change was 0.05 (inactive).
